Hit rate of the full screen: of about 290,000 compounds, about 3,000 (1%) were called active. The rule behind the calls is not given here. The sample as a whole holds a higher share of actives than the screen did.
Target: Polyadenylate-binding protein 1 (Homo sapiens) (UniProt P11940)
Test: blockers of PABP interaction with poly(A) – biochemical, fluorescence polarization, uHTS, primary screen (AID 2014);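 note: calls also rest on retests at 20 µM and on dose response follow-up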
Conditions: PABP-poly(A) RNA binding, stronger effect = higher value

Chain of Polyadenylate-binding protein 1 (Homo sapiens) (P11940 whole entry, looked up): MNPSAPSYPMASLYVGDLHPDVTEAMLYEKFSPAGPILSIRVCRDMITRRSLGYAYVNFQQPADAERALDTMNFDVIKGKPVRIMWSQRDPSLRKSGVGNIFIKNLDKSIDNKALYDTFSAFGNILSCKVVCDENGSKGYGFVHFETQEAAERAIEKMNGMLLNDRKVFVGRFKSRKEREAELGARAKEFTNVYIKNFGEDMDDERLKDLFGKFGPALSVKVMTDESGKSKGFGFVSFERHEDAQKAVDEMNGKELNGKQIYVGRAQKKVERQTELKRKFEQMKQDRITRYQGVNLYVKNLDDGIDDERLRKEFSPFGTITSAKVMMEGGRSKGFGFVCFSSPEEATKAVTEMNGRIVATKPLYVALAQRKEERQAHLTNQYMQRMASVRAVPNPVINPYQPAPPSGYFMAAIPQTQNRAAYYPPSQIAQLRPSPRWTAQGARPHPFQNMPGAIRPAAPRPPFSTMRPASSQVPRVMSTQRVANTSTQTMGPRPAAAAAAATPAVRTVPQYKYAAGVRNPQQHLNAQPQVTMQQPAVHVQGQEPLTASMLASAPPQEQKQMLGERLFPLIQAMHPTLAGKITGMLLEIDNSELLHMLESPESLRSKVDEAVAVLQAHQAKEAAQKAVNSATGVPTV

Row | SMILES | inhibition (at 35 µM) | inhibition (confirmation repeats, at 20 µM) [%]
1 | O=C(Nc1cccc([N+](=O)[O-])c1)N1CCc2ccccc2C1 | -6.2% (inactive) | –
2 | CN(C)S(=O)(=O)c1cccc(-c2nn(-c3ccccc3)cc2/C=C2\SC(=S)N(CC(=O)O)C2=O)c1 | 38.3% (inactive) | –
3 | Cc1ccc(N=C2NC(=O)/C(=C/C=C/c3ccco3)S2)cc1C | -2.9% (active) | 92
4 | Cc1c(NC(=O)c2c([N+](=O)[O-])cnn2C)c(=O)n(-c2ccccc2)n1C | -1.3% (inactive) | –
5 | Cc1cc2ccccn2c1C(=O)c1cccc(F)c1 | 2.5% (inactive) | –
6 | O=C1CCNCCN1[C@H](CO)Cc1ccccc1 | -8.7% (inactive) | –
7 | COc1ccc(Cl)cc1NC(=O)CCS(=O)(=O)c1ccc(Br)cc1 | 54.8% (active) | –
8 | O=C(NCc1cccc(CNC(=O)Nc2cccc(O)c2)c1)Nc1cccc(O)c1 | 3.3% (inactive) | –
9 | CCN(CC(=O)NCc1cccs1)C(=O)c1cccc(S(=O)(=O)Nc2ccccc2OC)c1 | 60.4% (active) | 70.6
10 | COc1ccc(C(CNC(=O)c2ccc(S(=O)(=O)Nc3ccccc3F)cc2)N(C)C)cc1 (configuration not stated) | 53.4% (active) | 116
11 | C[N+]1(CCNC(=O)/C=N/O)CCCCC1 | 63.4% (active) | –
12 | CC1CCN(S(=O)(=O)c2ccc3c(c2)n(C)c(=O)n3C)CC1 | -1.1% (inactive) | –
13 | CCc1ccccc1NC(=O)c1cc(-c2ccc3c(c2)OCO3)on1 | 3.5% (inactive) | –
14 | COc1cc(OC)cc(C(=O)NCCSCc2ccc(Cl)cc2)c1 | -3.9% (inactive) | –
15 | COC(=O)CCCC1=CC2=CC(=O)C(C)(OC(=O)c3cccs3)C(=O)C2=CN1CC1CC1 (configuration not stated) | 32.8% (inactive) | –
16 | Cc1ccc(C(=O)NC2CCN(C(=O)Nc3ccc(F)cc3)CC2)cc1 | 10.6% (inactive) | –
17 | COCC(C)n1c(C)cc(C(=O)COc2ccc(C)nc2[N+](=O)[O-])c1C (configuration not stated) | -2.1% (active) | 57.1
18 | COC(=O)Cc1ccc(NC(=S)NCc2ccc(Cl)cc2)cc1 | 1.5% (inactive) | –
19 | COCCN1C=C2C(=O)C(C)(OC(=O)C3CCCC3)C(=O)C=C2C=C1c1ccsc1 (configuration not stated) | 61% (active) | –
20 | Cc1ccc(-c2nc(-c3ccncc3)no2)c(C)c1 | 9.6% (inactive) | –
21 | COc1ccc(C(CNC(=O)c2cc3c(s2)CCCC3)N2CCOCC2)cc1 (configuration not stated) | 11.9% (inactive) | –
22 | CN(C(=O)c1cccc(OC2CCN(S(=O)(=O)N(C)C)CC2)c1)C1CCOC1 (configuration not stated) | 17.8% (inactive) | –
23 | COc1ccc(C(=O)Nc2ccc(C3(C#N)CCCC3)cc2)cc1OC | -5.5% (inactive) | –

Row | SMILES | inhibition (at 35 µM) | inhibition (confirmation repeats, at 20 µM) [%]
24 | COc1ccc(NC(=O)c2cccc3c2C(=O)N(CC2CCCO2)C3)cc1OC (configuration not stated) | -2% (inactive) | –
25 | O=C(OCC1O[C@@H](OC(=O)c2cc(O)c(O)c(O)c2)[C@@H](OC(=O)c2cc(O)c(O)c(O)c2)[C@@H](OC(=O)c2cc(O)c(O)c(O)c2)[C@@H]1OC(=O)c1cc(O)c(O)c(O)c1)c1cc(O)c(O)c(O)c1 (some centres not stated) | 88.2% (active) | –
26 | Cc1ccc(CNC(=O)Cc2cn(C)c3ccccc23)cc1 | 6.1% (inactive) | –
27 | Cc1ccc(C(=O)Oc2coc(CSc3nnc(NC(=O)c4cccs4)s3)cc2=O)cc1C | -2.3% (active) | 88.5
28 | Cc1cc(C)cc(NC(=O)CCN2C(=O)c3ccccc3C2=O)c1 | 0.7% (inactive) | –
29 | COc1ccccc1N(CC(=O)NC1CCCC1)C(=O)C1(C)CC(=O)N=C2C=CC(C)=CN21 (configuration not stated) | 4.1% (inactive) | –
30 | C=CCn1c(SCc2csc(C)n2)nc2scc(-c3ccc(C)o3)c2c1=O | 6.5% (inactive) | –
31 | COC(=O)c1c(NC(=O)c2c(Cl)cnn2C)sc(C)c1C | -5.8% (inactive) | –
32 | COC(=O)c1sccc1NC(=O)c1ccc(Cl)cc1 | 4.7% (inactive) | –
33 | O=C(Cc1ccccc1F)NC1CCSc2ccccc21 (configuration not stated) | 0.4% (inactive) | –
34 | N#CC1=C(N)Oc2c(sc3ccccc23)C1c1ccco1 (configuration not stated) | 86.3% (active) | –
35 | Cc1ccc(OCC(=O)NC(C)c2ccccc2)c([N+](=O)[O-])n1 (configuration not stated) | 51.1% (inactive) | -6.6
36 | CCc1ccc(CNC(=O)C2CCN(c3nnc(C)c4c(C)n(-c5ccc(C)cc5)nc34)CC2)cc1 | -22.4% (inactive) | –
37 | NS(=O)(=O)c1ccc(-c2ccc(/C=C3\SC(=O)NC3=O)o2)cc1 | 7.1% (inactive) | –
38 | O=C(NCCCn1ccnc1)C(=O)NCC1OCCN1S(=O)(=O)c1cc(F)ccc1F (configuration not stated) | 58.4% (active) | –
39 | COc1ccc(N2C(=O)C3CCCN3C2c2cccc(OC)c2)cc1 (configuration not stated) | -1.1% (inactive) | –
40 | CCN(C(=O)CSc1nnc(-c2ccncc2)o1)c1ccccc1 | -2.5% (inactive) | –
41 | COc1ccc(-c2cc(C(=O)N(C)Cc3ccc(OC)c(OC)c3OC)c3ccccc3n2)cc1OC | 48% (inactive) | –
42 | O=C(/C=C/c1ccc(Cl)cc1Cl)c1cccnc1 | -1% (inactive) | –
43 | Cc1ccc(-c2nn(-c3ccccc3)cc2/C=C2\SC(=S)N(CCCCCC(=O)O)C2=O)o1 | 35.4% (active) | 54.4
44 | COc1ccc(N2CCN(C(=O)c3ccccc3NC(=O)C3=C(C)OCCS3)CC2)cc1 | -6.5% (inactive) | –
45 | Fc1ccccc1N=C1Nc2cccc3cccc1c23 | -10.8% (inactive) | –
46 | CCN1CCN(CCNC(=O)c2ccc3c(c2)NC(=O)/C(=C\c2ccc(OC)c(OC)c2)S3)CC1 | 6.5% (inactive) | –

Row | SMILES | inhibition (at 35 µM) | inhibition (confirmation repeats, at 20 µM) [%]
47 | CCOc1cc(/C=N/Nc2cc(C)nc3ccc(C)cc23)ccc1O | -6.9% (inactive) | –
48 | Cc1ccc(C(=O)O)cc1-c1ccc(/C=C2\SC(=O)N(CC(=O)Nc3ccc4c(c3)OCO4)C2=O)o1 | 62.5% (active) | –
49 | COc1ccc(NS(=O)(=O)c2ccc(N3CCOCC3)c(NC(=O)c3ccccc3Br)c2)cc1 | 3.8% (inactive) | –
50 | Cc1nn(Cc2ccccc2)c2c1C(c1ccccc1)C(C#N)=C(N)O2 (configuration not stated) | 5.6% (inactive) | –
51 | Cc1ccc(CCC(=O)Nc2ncc(Cc3cc(Cl)ccc3Cl)s2)o1 | 29.5% (inactive) | –
52 | CCOC(=O)c1ccc(NC(=O)c2ccc(NC(=O)C3CCCO3)cc2)cc1 (configuration not stated) | -0.4% (inactive) | –
53 | CCOC(=O)CC1COCCN1C(=O)c1cc(COc2ccc(F)c(F)c2)on1 (configuration not stated) | 1.8% (inactive) | –
54 | Cc1cccc(N=C2NC(=O)/C(=C/c3cn(C)c4ccccc34)S2)c1 | -3.5% (inactive) | –
55 | O=C(NNS(=O)(=O)c1ccc(Cl)cc1)C1CCN(Cc2ccccc2)CC1 | -4% (inactive) | –
56 | O=C(CCCN1C(=O)/C(=C\c2ccco2)SC1=S)Nc1cccc2ccccc12 | 4.3% (inactive) | -3.6
57 | Cc1ccc(C(=O)OC2CCCN(C)C2)cc1 (configuration not stated) | -1.5% (inactive) | –
58 | NS(=O)(=O)c1cccc(NC(=O)CC23CC4CC(CC(Br)(C4)C2)C3)c1 | -11.5% (inactive) | –
59 | COc1ccccc1-n1c(-c2cc(-c3ccco3)[nH]n2)n[nH]c1=S | 39% (active) | 56.9
60 | O=C(NCC(=O)N1CCN(c2ccccc2F)CC1)c1cccs1 | 7.4% (inactive) | –
61 | CC1(C)CC(=O)NC=C(c2ccccc2)C1 | -9.5% (inactive) | –
62 | CCC(=O)N1CCCc2ccccc21 | 59.1% (active) | –
63 | Cc1nc(SCC(=O)NC2CCCC2)[nH]c(=O)c1C | 3.8% (inactive) | –
64 | COc1ccc(Cc2nnc(SCC(=O)Nc3ccc(C)c(C)c3)o2)cc1OC | -6.8% (inactive) | –
65 | Cc1cccc(N(C(=O)Cn2nnc(-c3ccc(C)o3)n2)C(C(=O)NC2CCCC2)c2ccncc2)c1 (configuration not stated) | 11.1% (inactive) | –
66 | Cc1ccc(S(=O)(=O)N(CC(O)CN2CCCCC2)c2cccc([N+](=O)[O-])c2)cc1 (configuration not stated) | -2.5% (inactive) | –
67 | CC1(C)CC(=O)C=C(Nc2ccccc2)C1 | 2.3% (inactive) | –
68 | COc1ccccc1C1CCN(c2ccc([N+](=O)[O-])cn2)CC1 | 3.2% (inactive) | –
69 | COc1ccc(-n2c(=O)[nH]c3cc(C(=O)NCCc4ccc(OC)c(OC)c4)ccc3c2=O)c(OC)c1 | 11% (inactive) | –

Row | SMILES | inhibition (at 35 µM) | inhibition (confirmation repeats, at 20 µM) [%]
70 | COc1ccc(NC(=O)c2cc([N+](=O)[O-])ccc2NC(=O)CNC2CCCCC2C)c(OC)c1 (configuration not stated) | 9.1% (inactive) | –
71 | COC(=O)[C@H](Cc1ccccc1)NC(=O)Nc1ccc(OC)cc1 | -6.6% (inactive) | –
72 | Cc1cccc(C(=O)NNC(=O)CSc2nnc(C(C)C)n2C)c1 | 0.1% (inactive) | –
73 | Cn1c(-c2ccco2)nc2cc3ccccc3cc21 | 4% (inactive) | –
74 | COC(=O)/C=C\C(=O)Nc1cccc([N+](=O)[O-])c1 | 9.4% (inactive) | –
75 | COc1ccc(-n2c(-c3ccc(OC)c(OC)c3)n[nH]c2=S)cc1 | 4.9% (inactive) | –
76 | O=C(CNC(=O)c1ccccc1F)c1ccc(Br)cc1 | 0.1% (inactive) | –
77 | COc1ccccc1CN1CC(C(=O)NCCc2cn[nH]c2)CCC1=O (configuration not stated) | 27% (inactive) | –
78 | c1ccc(C2=Nc3cccc4cccc(c34)N2)cc1 | 11.1% (inactive) | –
79 | O=C1CC(N2CCN(c3ccc(F)cc3)CC2)C(=O)N1c1ccccc1 (configuration not stated) | 48.8% (inactive) | –
80 | CCOCCc1nn2c(=O)cc(CSCC(=O)Nc3cccc(C)c3C)nc2s1 | 8.3% (inactive) | –
81 | Cc1cccc(N2CCN(C(C)C(=O)N3CCc4ccccc43)CC2)c1C (configuration not stated) | -1.2% (inactive) | –
82 | CCC(CC)c1nnc(NC(=O)/C=C/c2ccco2)s1 | 10% (inactive) | 1.7
83 | O=C(CCS(=O)(=O)Cc1ccccc1)Nc1ccc2c(c1)OCCO2 | 72% (active) | 88.6
84 | O=C(CSc1ncn[nH]1)N/N=C/c1ccc(F)cc1 | -7.9% (inactive) | –
85 | CCc1ccc(Nc2ncc3c(n2)CC(c2ccco2)CC3=O)cc1 (configuration not stated) | 6.2% (inactive) | –
86 | Cc1ccc(-n2c(O)c(C=Nc3ccc(S(=O)(=O)Nc4ncccn4)cc3)c3ccccc3c2=O)cc1C | -8.1% (active) | 94.9
87 | Cc1ccc2c(c1)N(CC(=O)N1CCOCC1)C(=O)CO2 | 2.5% (inactive) | –
88 | CS(=O)(=O)c1sc2nc(-c3ccccc3)cc(-c3ccccc3)c2c1N | 117% (active) | –
89 | Cc1onc(C(=O)Nc2ccc3c(c2)OCO3)c1[N+](=O)[O-] | 1.4% (inactive) | –
90 | COc1ccccc1CNS(=O)(=O)CC12CCC(CC1=O)C2(C)C (configuration not stated) | 3.9% (inactive) | –

Reference: PubChem BioAssay AID2014 (Sanford-Burnham Center for Chemical Genomics, 2009)
